# In the supplement of paper PMC11417369:
# Whole data set: some 25,000 sequences, median “ln(normalized median fluorescence intensity)” near 7.1, cut for the highest 2% near 10. This is one part of a sample in which the highest values are shown more often than they occur.
# Test system: PfSIP2 AP2 domain 1 (GST-tagged)
# Assay: gcPBM binding intensity (ln(normalized median fluorescence intensity)); higher = stronger DNA binding
# Method in brief: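 After 1 h on an Agilent 4 × 180k array of primer-extended double-stranded 36-bp intergenic genomic probes and negative controls, bound GST-tagged P. falciparum DNA-binding domains were detected with Alexa488 anti-GST antibody and scanned at 488 nm. The domains had been expressed in E. coli, and binding took place in 1× PBS with 1% milk, 0.2 mg/ml BSA, 0.5% salmon testes DNA and 0.03% Triton X-100. Binding intensity is the highest Masliner-normalised natural-log median intensity across replicate spots of either probe orientation.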
row,Sequence,gcPBM binding intensity (ln)
1,CACCTCAATATTCACATACACACAATATCATCGAAG [CACACA_site1675],7.33
2,ACATAATAAAAATGACGTACAATTTTTTTTTTTCAT [XGTACX_site8340],7.01
3,TATAAATTAAAATGTGTGCACTAAATTGAAATAGAA,10.7
4,TATATATATATATTCACACATAAAAATAAAATAAAA [CACACA_site4774],8.88
5,TAGAATAAATTAATTACACACGGAATTATATATATA [CACACA_site1616],7.83
6,AAAAAAAAAAAAAGTGCACACATAAAAATATGATCT [CACACA_site8090],11.2
7,TATTATATTTTTATTTGTACGTAAAATTAAGTTATG [XGTACX_site2405],7.14
8,ATATATTTTATATAGTGTACTTTAATTTTTTTTTTT [XGTACX_site5550],6.83
9,AAAACCTAAAAGTCTTAAATTTTAAATATACCTACA [GTGCAC_negctrl_site492],6.6
10,ACATTATGTCATAAATGTACACATACATATACATAC [XGTACX_site8998],7.11
11,TATGAACACCAACACACACACAAAAAAAAAAAAAAA [CACACA_site2013],7.3
12,TATATATATATATATACATGCATATTTTTTATTTTT [TGCATGCA_site464],9.67
13,ATACTATTATATATATGTACATATATATGATGCTCT [XGTACX_site1771],7.22
14,AGGATAACATACAAAAGTACATAAAACTAAAAAAAC [XGTACX_site26],7.32
15,ATCATTTGCATACGCACACACACATAAAAAGAAAAA [CACACA_site355],7.54
16,TTTTTTTTTTTTTTATGTACACATCTAAAAAAAAGG [XGTACX_site2067],7.43
17,TTTTTTTTTTTTGAGGTGCATATATCAGATCAATAT,10.6
18,AACTATTTTATTATATGTACTTACGAATTTATAAAA [XGTACX_site5262],7.04
19,CAAAAGGATAGGCACACACACACACCCATATATATA [CACACA_site2199],7.55
20,TTGTATATTTTATGTACACACAATAAGTTAATATAA [CACACA_site4655],7.29
21,TTTTTATTTATATGATACTTATATATATATATATAT [CACACA_negctrl_site462],9.5
22,AAAATCTAATATAATGCACACATAAAAAAAAATCAA [CACACA_site9211],7.52
23,ACCTACACAAGCATTAAACACACAAAAGGGATACTT [CACACA_site8273],7.18

row,Sequence,gcPBM binding intensity (ln)
1,CACATATACAAAAAGAAATGTTTAGTTGAAAATTAA [CACACA_negctrl_site1407],6.67
2,GGAACTTTTGGAGGTGCATGCGGAGCAATCTTTTCA [TGCATGCA_site454],10.6
3,CTTTTAGAATAATCAGTGCAAAAAAAAAAAAAAAAA,8.42
4,TATAACACACAATGATGTACATTACATTATTTTTTA [XGTACX_site2076],7.06
5,TTTTTTAAATATTATTTTTATGAGTAAATATATTAT [GTGCAC_negctrl_site277],6.71
6,TACATATTTTGTATATATTATTTATTTTATTAGTTT [XGTACX_negctrl_site85],6.74
7,TATACAGATAAATACACACACACATATATATATATA [CACACA_site4845],9.39
8,TCTTTATCCTTTCTCTTTTTATTAATTATAATATTC [TGCATGCA_negctrl_site584],6.99
9,ATCTATATCTATAATACACACATCATAAAATATGTA [CACACA_site7230],7.19
10,AACCATTTTAAATATGCACACAGATGCACTAACACA [CACACA_site8565],11
11,AATTATATTTAGTATATGCACACTTTATGTTTGTTA [CACACA_site2025],7.9
12,AATATAATATATTGCACACAAAAAGTGAATTATTCT [CACACA_site1684],7.12
13,ATTTTTCTAAAATACTGTACAAAGGTGCATAAAAAG [XGTACX_site4425],11.5
14,TATAAGGCAATAATAGTGCACTAAGATATATAATGA,10.6
15,TCATAATGAAAACAAGCACACATACATAAAATAAAA [CACACA_site9069],7.01
16,TATAATATAATATATGCACACAAATATGTATATATG [CACACA_site8664],7.15
17,GATTTTAATGGGTGTACACATTTATTTATATAAAGT [CACACA_site5317],7.54
18,ATTCATTTACCAATGGTGCAATATATTTTTATAATG,10.3
19,TGGCACTAAAAAAATAAACACACAGATTTATATAAT [CACACA_site8386],6.8
20,TATATACATGTGAGAGTGCATATAGACATAAAAAAT,8.96
21,TGTGTATATATGCTGGTGCAACTTTAAAAAATAATC,10.1
22,TGATTCTGTCATGGTGCACACCAGAACCATTATAAA [CACACA_site1965],11.9
23,TTTATGCACGCGTGCACACACATATGAAAAAAGGTA [CACACA_site3315],10.4
